Source: the supplement of paper PMC11732987, “Enantioselective OTUD7B fragment discovery through chemoproteomics screening and high-throughput optimisation” (Communications Chemistry, 2025)

Tests used:
Test in all cases: log2 ratio of Biotin-Ahx-Ub-VS probe labelling (fragment/DMSO); higher = less target engagement (more negative = stronger competition), active = hit call of the paper (q ≤ 0.05, log2 ratio ≤ -1)
Settings in all cases: compound concentration: 200 uM; treatment time: 3 h
USP42 = molecular target: T1, USP42 (UniProt Q9H9J4)
T1 sequence (whole entry): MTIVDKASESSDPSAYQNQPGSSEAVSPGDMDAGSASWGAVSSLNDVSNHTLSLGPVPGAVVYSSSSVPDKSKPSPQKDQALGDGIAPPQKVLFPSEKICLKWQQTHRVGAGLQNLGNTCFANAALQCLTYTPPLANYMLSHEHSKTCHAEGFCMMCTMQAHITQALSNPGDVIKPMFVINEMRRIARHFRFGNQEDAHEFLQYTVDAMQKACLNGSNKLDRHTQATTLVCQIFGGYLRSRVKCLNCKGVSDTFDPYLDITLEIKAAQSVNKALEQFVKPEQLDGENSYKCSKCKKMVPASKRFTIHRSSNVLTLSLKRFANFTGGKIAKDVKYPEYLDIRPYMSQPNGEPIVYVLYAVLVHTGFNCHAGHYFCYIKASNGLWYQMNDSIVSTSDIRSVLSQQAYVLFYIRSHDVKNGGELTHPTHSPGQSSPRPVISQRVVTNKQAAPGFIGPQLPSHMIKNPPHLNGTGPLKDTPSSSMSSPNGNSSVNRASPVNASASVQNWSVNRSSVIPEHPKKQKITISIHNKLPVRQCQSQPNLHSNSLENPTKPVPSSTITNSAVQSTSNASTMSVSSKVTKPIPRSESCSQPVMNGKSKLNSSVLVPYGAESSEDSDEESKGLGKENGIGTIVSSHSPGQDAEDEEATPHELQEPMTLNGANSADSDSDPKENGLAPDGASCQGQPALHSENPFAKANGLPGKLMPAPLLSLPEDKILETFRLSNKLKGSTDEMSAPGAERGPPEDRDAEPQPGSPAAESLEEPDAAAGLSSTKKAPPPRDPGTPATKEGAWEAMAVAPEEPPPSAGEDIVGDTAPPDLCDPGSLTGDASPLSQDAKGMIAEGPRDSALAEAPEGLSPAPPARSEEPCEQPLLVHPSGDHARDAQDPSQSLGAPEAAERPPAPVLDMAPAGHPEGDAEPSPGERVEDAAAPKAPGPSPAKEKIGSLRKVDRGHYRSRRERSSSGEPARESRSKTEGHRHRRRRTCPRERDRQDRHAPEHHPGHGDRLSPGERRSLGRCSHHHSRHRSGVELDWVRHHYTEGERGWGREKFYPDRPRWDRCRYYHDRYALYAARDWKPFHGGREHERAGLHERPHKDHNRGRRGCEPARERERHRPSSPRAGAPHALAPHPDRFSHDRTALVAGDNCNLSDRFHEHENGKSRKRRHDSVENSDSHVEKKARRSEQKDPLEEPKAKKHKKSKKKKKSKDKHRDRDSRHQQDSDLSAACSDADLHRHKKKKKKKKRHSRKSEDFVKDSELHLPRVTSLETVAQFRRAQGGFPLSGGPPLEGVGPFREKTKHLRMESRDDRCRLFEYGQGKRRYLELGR
Summary of the method: (§1)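 HEK293T lysate (495 µg per sample, in Tris/CHAPS/IGEPAL buffer with protease inhibitors) was treated in triplicate with fragment at 200 µM or with DMSO for 3 h. It was then treated with Biotin-Ahx-Ub-VS (0.5 µM final) for 1 h. Labelled DUBs were NeutrAvidin-enriched, digested with LysC and trypsin, and run by diaPASEF LC-MS/MS. Spectronaut label-free quantities were global-median-normalised. Values are average log2 ratios fragment/DMSO by unpaired t-test, using proteins with ≥2 unique peptides.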

USP46 = USP46 (UniProt P62068)
USP46, sequence (P62068 whole entry): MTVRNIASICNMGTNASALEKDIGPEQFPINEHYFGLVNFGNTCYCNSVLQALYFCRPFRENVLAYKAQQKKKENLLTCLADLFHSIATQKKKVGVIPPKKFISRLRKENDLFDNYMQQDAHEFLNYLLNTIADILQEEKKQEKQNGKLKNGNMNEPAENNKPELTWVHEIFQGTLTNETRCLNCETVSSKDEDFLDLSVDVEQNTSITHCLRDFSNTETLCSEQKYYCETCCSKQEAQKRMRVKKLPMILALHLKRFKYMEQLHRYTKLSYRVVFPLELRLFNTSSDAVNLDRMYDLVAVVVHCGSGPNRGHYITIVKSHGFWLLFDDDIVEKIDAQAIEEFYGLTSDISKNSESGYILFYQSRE
Summary of the method: as §1

USP47 = molecular target: T2, USP47 (UniProt Q96K76)
T2 sequence (whole entry): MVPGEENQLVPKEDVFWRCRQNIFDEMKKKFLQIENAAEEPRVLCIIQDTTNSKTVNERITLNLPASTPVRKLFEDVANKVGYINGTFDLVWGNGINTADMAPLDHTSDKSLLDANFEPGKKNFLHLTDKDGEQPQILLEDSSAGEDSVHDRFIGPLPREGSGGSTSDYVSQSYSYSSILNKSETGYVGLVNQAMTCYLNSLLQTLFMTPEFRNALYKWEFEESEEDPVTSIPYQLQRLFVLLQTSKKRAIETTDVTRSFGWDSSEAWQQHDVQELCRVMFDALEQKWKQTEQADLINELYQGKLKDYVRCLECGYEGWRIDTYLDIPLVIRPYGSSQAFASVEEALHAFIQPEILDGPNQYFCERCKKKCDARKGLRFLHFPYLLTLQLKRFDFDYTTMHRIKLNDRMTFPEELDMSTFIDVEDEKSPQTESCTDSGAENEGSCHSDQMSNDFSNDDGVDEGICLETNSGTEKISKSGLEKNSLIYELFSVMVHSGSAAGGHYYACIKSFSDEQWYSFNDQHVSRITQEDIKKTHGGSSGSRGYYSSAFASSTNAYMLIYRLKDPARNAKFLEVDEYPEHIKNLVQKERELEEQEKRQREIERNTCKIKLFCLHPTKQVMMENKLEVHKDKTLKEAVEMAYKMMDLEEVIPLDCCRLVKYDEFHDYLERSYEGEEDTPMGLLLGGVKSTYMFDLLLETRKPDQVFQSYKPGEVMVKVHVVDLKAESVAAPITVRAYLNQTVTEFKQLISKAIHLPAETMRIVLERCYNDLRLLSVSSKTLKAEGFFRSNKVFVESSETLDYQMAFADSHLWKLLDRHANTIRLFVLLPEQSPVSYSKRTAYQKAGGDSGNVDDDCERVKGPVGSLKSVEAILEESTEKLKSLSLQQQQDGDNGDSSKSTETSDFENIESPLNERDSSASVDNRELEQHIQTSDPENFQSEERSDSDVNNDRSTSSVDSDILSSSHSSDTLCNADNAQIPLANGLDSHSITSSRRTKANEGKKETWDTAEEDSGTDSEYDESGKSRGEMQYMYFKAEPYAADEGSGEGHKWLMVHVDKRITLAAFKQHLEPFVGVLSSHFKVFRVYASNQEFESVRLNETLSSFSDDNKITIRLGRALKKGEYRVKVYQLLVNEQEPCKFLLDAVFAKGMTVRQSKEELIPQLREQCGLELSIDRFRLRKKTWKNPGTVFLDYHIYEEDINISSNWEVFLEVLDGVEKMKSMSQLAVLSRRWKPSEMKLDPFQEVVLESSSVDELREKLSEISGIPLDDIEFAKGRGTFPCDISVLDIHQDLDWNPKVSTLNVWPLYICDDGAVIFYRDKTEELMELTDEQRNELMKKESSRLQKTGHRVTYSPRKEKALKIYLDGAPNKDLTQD
Summary of the method: as §1

USP48 = molecular target: T3, USP48 (UniProt Q86UV5)
T3 sequence (whole entry): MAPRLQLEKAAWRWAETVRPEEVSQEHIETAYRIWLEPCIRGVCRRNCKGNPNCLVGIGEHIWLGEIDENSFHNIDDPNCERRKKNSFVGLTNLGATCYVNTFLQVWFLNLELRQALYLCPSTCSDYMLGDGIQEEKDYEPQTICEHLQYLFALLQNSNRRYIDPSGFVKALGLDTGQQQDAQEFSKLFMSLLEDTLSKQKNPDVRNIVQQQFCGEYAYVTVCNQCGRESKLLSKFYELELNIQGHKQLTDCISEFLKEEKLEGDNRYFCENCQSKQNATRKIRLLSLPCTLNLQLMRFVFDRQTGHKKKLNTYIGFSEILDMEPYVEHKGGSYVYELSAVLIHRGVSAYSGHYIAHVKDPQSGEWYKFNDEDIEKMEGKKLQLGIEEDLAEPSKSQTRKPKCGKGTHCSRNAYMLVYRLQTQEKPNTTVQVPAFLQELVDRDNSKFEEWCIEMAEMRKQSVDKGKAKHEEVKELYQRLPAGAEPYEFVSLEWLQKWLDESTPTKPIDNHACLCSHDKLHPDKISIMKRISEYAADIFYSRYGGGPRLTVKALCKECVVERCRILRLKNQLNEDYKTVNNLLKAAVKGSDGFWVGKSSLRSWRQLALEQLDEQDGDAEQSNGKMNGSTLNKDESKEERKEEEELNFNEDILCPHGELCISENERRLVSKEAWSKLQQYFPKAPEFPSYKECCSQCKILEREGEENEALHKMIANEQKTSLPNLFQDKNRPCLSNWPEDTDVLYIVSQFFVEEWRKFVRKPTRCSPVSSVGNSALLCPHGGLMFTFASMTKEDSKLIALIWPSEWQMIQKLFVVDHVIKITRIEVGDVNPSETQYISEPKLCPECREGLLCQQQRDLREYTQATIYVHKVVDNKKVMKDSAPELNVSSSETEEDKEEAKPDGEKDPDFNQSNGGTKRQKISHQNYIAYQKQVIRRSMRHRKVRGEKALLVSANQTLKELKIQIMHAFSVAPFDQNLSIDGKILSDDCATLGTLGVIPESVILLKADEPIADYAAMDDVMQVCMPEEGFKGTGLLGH
Summary of the method: as §1

USP5 = molecular target: T4, USP5 (UniProt P45974)
T4 sequence (whole entry): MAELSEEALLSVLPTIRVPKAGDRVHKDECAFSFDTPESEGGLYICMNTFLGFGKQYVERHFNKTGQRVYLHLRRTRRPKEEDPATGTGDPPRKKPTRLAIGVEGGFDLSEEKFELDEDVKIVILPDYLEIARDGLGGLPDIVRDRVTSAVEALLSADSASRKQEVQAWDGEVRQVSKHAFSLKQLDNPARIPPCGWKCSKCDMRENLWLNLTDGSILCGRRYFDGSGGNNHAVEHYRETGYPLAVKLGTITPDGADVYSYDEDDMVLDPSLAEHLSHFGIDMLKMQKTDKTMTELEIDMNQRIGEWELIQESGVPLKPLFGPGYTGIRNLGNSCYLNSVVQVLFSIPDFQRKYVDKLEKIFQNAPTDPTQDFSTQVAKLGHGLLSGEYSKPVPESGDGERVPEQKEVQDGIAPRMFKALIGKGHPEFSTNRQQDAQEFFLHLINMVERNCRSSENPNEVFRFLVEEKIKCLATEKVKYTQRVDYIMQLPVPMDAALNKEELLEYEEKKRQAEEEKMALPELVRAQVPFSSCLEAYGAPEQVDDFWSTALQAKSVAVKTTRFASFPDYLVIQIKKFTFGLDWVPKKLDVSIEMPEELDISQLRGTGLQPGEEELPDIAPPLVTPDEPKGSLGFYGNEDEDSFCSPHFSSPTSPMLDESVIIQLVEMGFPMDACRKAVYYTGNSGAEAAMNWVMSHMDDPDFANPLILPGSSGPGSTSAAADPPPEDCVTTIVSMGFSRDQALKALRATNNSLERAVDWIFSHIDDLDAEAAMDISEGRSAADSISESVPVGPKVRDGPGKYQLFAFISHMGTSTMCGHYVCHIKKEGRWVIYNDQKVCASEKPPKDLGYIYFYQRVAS
Summary of the method: as §1

USP54 = USP54 (UniProt Q70EL1)
USP54, sequence (Q70EL1 whole entry): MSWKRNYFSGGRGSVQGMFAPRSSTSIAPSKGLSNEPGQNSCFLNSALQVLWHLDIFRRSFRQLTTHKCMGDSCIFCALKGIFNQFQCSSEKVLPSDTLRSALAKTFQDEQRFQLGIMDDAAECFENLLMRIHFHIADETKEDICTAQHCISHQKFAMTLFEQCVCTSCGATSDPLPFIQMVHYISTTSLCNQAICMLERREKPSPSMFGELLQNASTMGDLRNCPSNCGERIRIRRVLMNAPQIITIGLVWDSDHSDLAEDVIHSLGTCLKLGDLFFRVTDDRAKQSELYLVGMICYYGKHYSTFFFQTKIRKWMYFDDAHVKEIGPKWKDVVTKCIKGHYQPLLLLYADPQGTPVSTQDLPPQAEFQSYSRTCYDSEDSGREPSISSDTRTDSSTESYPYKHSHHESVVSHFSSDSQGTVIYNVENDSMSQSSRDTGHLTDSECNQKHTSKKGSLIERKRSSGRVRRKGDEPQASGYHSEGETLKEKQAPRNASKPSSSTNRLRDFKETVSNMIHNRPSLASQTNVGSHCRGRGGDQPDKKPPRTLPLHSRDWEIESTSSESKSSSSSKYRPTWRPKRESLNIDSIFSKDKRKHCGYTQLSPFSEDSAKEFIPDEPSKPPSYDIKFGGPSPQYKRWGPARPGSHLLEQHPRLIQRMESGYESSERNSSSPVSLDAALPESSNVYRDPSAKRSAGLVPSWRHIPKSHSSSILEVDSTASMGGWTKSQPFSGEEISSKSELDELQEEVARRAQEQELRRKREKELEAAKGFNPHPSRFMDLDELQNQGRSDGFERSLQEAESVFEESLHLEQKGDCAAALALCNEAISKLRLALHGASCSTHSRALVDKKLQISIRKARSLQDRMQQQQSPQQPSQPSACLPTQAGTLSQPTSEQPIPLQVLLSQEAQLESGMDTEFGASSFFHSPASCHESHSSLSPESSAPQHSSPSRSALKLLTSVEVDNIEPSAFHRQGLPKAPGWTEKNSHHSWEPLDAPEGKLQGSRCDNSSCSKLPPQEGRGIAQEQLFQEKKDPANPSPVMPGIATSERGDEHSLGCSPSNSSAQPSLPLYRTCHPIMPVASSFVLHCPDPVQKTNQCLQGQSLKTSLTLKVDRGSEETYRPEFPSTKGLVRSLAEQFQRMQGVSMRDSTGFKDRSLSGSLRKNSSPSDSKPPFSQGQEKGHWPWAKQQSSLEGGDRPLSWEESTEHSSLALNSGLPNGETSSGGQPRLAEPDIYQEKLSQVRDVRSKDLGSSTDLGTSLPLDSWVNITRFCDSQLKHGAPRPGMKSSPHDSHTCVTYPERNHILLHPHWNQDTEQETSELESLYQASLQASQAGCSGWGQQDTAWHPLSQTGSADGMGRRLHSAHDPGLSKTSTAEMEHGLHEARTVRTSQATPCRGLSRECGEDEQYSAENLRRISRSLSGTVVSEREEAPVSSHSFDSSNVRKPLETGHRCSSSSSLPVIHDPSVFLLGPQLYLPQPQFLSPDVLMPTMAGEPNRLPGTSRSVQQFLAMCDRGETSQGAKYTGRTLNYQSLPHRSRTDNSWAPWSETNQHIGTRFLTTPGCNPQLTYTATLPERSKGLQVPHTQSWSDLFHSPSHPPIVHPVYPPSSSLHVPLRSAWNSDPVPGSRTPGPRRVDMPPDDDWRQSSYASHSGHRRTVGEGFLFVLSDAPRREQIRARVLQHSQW
Summary of the method: as §1

USP7 = USP7 (UniProt Q93009)
USP7, sequence (Q93009 whole entry, looked up): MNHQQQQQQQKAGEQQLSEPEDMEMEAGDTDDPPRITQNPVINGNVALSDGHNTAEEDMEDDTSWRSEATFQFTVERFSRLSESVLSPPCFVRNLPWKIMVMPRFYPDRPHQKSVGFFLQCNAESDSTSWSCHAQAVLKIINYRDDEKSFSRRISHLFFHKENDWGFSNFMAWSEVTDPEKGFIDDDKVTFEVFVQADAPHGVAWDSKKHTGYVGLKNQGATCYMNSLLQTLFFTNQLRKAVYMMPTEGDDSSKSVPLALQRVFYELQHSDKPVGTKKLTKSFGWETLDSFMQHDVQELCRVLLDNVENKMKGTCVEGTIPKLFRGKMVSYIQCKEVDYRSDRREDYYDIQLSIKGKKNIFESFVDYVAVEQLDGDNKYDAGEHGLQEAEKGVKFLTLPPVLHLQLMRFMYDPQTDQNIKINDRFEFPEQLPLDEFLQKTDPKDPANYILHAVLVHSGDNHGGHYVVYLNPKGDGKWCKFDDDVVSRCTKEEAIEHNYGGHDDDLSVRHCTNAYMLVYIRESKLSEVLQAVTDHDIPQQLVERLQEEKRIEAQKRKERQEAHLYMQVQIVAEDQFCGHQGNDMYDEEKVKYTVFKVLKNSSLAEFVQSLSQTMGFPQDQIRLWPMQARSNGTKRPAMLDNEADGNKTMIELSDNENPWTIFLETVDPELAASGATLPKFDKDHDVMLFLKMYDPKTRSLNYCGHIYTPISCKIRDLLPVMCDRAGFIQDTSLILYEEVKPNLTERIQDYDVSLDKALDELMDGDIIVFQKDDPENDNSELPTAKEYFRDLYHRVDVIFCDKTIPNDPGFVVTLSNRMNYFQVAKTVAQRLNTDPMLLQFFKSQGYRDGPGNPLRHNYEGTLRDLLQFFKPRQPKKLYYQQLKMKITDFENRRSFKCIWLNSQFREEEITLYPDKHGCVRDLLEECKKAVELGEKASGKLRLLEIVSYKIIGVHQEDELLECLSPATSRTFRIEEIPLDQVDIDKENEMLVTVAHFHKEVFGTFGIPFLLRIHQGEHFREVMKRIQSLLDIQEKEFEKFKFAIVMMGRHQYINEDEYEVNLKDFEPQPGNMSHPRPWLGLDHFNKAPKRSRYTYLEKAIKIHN
Summary of the method: as §1

USP8 = molecular target: T5, USP8 (UniProt P40818)
T5 sequence (whole entry): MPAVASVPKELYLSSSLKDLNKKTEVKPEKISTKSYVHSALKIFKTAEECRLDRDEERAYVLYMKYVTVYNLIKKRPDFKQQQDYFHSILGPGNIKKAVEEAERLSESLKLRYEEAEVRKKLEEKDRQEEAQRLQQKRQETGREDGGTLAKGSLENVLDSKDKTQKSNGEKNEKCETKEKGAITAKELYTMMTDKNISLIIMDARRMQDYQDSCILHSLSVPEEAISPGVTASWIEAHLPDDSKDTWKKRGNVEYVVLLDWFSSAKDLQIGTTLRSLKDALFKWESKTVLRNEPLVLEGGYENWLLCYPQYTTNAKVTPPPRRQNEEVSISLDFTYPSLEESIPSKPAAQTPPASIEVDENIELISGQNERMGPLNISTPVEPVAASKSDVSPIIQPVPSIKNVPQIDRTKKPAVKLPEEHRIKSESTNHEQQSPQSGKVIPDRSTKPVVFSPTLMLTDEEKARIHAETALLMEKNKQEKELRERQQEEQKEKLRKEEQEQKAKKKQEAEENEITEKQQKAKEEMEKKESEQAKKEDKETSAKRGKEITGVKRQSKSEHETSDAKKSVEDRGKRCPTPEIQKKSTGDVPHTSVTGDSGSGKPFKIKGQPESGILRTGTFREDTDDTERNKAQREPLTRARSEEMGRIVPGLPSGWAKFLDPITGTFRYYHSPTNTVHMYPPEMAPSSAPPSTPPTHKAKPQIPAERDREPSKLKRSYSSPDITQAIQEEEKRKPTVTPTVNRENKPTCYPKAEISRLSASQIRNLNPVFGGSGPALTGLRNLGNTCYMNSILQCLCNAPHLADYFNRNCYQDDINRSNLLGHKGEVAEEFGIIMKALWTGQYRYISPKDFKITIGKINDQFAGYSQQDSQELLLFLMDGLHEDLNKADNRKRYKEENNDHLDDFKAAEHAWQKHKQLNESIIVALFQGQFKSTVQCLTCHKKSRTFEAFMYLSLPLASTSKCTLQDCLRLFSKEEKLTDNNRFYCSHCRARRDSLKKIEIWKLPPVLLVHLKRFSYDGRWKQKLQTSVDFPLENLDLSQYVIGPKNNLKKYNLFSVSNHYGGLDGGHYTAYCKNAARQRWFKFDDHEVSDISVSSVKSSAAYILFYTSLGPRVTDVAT
Summary of the method: as §1

Measured: log2 ratio of Biotin-Ahx-Ub-VS probe labelling

O=C(CCl)N(Cc1ccsc1)C1CC1
active: USP48 -1.14 | USP7 -1.25
inactive: USP42 -0.0609 | USP46 0.201 | USP47 -0.631 | USP5 0.243 | USP54 0.171 | USP8 0.0752
